Source: PMC7862700, “An all-to-all approach to the identification of sequence-specific readers for epigenetic DNA modifications on cytosine”

Key:
Experiment in all cases: DAPPL (digital affinity profiling via proximity ligation, sequencing); 10 mM Tris-HCl pH 7.5, 50 mM NaCl, 1 mM DTT, 4% glycerol, room temperature, 30 min; GST-TFs on glutathione beads, 16-mer random dsDNA library, 0.1% formaldehyde crosslink after washing; high values mean tight binding
[1] = target: T1, FEV (Homo sapiens, UniProt Q99581 1-238); details: protein: recombinant; tags: N-terminal GST; dsDNA, one strand shown
T1 sequence: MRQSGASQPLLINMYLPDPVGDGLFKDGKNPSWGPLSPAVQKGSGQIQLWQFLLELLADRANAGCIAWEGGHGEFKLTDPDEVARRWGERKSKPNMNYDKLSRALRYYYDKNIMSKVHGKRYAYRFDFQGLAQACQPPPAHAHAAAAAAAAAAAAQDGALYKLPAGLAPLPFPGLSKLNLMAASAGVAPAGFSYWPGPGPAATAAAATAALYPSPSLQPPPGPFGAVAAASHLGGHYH
In short: (§1)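 Pools of DNA-barcoded human transcription factors, expressed in yeast as GST fusions on glutathione beads and combined with a tag-only sample, were incubated with 200 nmole of a 16-mer random double-stranded DNA library. Incubation took 30 min at room temperature in Tris/NaCl/DTT/glycerol buffer and was followed by washing, 0.1% formaldehyde crosslinking, proximity ligation (BsaI/T4 ligase, 1 h, 37 °C), PCR amplification and sequencing on an Illumina NextSeq500. Binding signal is the ratio of a hexamer's read frequency for a factor to its frequency for the tag-only sample.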

[2] = target: ETV5 (Homo sapiens, UniProt P41161 1-510); details: protein: recombinant; tags: N-terminal GST; dsDNA, one strand shown
ETV5, sequence (P41161 whole entry): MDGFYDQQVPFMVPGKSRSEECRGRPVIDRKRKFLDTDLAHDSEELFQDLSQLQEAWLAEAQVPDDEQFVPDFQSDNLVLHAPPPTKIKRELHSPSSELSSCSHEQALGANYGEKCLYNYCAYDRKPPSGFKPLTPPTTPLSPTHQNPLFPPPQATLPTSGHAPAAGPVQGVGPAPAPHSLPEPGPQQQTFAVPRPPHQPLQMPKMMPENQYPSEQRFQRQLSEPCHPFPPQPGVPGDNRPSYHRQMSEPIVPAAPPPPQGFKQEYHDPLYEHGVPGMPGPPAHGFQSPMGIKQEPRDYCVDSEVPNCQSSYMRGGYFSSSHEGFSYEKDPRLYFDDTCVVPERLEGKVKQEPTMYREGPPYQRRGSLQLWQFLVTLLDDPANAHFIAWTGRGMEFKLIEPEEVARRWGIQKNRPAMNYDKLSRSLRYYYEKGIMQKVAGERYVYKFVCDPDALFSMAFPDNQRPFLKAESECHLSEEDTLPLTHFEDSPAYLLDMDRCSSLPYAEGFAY
In short: as §1

[3] = target: HSF1 (Homo sapiens, UniProt Q00613 1-529); details: protein: recombinant; tags: N-terminal GST; chain copies: 3; dsDNA, one strand shown
HSF1, sequence (Q00613 whole entry): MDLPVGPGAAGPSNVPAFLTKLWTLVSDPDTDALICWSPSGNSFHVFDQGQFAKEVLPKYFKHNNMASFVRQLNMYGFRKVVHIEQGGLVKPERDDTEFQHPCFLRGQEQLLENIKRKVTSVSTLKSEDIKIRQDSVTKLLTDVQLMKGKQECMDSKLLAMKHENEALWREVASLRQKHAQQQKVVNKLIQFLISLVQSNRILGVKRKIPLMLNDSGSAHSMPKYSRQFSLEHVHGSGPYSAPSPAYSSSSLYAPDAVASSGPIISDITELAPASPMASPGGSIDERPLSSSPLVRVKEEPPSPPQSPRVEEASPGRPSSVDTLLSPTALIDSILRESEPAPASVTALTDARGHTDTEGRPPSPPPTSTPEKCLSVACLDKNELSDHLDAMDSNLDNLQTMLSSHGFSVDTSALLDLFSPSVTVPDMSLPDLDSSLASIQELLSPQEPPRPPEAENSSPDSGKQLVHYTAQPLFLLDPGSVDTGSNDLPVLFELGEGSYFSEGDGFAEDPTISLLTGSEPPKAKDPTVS
In short: as §1

[4] = target: T2, SPIC (Homo sapiens, UniProt Q8N5J4 1-248); details: protein: recombinant; tags: N-terminal GST; dsDNA, one strand shown
T2 sequence: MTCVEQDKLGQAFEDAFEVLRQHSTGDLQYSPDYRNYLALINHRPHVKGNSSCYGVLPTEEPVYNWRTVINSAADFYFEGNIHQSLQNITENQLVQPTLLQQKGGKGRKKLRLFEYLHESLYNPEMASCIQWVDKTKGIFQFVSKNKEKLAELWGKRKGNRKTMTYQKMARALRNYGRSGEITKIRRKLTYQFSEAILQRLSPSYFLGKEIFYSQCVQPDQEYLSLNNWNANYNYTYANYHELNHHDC
In short: as §1

[5] = target: ELF4 (Homo sapiens, UniProt Q99607 1-663); details: protein: recombinant; tags: N-terminal GST; dsDNA, one strand shown
ELF4, sequence (Q99607 whole entry): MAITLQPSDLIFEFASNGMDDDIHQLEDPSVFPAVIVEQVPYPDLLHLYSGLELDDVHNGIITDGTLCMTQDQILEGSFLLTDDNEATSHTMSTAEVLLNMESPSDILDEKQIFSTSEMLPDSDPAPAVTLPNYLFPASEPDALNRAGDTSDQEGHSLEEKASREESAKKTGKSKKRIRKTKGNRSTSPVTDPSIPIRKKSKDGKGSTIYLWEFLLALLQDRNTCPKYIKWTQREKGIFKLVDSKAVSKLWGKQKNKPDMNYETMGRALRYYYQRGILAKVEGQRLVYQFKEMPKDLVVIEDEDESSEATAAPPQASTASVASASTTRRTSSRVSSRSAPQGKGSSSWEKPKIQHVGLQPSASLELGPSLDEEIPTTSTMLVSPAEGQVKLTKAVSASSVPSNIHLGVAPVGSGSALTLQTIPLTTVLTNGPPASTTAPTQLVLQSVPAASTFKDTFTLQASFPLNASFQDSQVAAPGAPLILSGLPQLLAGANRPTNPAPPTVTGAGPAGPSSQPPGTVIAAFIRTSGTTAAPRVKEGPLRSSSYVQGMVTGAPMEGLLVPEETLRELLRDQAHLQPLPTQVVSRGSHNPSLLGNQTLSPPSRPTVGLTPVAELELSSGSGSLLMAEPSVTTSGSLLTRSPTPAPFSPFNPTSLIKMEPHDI
In short: as §1

[6] = target: T3, ELK4 (Homo sapiens, UniProt P28324-2 1-405); details: protein: recombinant; tags: N-terminal GST; dsDNA, one strand shown
T3 sequence: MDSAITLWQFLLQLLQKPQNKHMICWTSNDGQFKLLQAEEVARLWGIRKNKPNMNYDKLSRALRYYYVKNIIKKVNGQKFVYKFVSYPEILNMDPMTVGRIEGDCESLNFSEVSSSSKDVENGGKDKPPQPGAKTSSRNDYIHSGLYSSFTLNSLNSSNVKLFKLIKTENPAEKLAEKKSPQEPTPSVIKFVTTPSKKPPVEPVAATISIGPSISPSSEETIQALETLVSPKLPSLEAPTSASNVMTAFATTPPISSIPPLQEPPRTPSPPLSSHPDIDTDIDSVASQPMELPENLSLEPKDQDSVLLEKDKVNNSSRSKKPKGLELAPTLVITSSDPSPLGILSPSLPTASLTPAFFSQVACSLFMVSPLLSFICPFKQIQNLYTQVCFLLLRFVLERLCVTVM
In short: as §1

[7] = target: T4, ETV2 (Homo sapiens, UniProt O00321 1-342); details: protein: recombinant; tags: N-terminal GST; dsDNA, one strand shown
T4 sequence: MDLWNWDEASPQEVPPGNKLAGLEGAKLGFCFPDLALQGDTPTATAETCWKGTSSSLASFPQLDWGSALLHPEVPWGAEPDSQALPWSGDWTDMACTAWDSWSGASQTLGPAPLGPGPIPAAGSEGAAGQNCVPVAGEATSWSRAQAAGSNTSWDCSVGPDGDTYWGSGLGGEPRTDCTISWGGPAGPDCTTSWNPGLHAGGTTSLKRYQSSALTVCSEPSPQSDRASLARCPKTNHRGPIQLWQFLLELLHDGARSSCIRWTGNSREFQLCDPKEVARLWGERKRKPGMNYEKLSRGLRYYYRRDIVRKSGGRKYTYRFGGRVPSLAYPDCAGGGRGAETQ
In short: as §1

[8] = target: T5, ELF3 (Homo sapiens, UniProt P78545 1-371); details: protein: recombinant; tags: N-terminal GST; dsDNA, one strand shown
T5 sequence: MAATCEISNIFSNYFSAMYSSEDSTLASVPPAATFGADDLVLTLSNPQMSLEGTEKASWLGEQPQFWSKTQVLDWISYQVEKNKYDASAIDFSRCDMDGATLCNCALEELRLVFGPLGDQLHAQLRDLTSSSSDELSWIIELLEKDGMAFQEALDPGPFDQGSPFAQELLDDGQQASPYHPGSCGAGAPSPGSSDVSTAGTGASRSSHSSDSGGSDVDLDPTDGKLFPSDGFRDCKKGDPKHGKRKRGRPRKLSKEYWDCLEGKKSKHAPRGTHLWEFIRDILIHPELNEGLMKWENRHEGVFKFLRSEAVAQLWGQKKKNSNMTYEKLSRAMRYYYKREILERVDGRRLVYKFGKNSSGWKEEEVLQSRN
In short: as §1

[9] = target: CRX (Homo sapiens, UniProt O43186 1-299); details: protein: recombinant; tags: N-terminal GST; dsDNA, one strand shown
CRX, sequence (O43186 whole entry): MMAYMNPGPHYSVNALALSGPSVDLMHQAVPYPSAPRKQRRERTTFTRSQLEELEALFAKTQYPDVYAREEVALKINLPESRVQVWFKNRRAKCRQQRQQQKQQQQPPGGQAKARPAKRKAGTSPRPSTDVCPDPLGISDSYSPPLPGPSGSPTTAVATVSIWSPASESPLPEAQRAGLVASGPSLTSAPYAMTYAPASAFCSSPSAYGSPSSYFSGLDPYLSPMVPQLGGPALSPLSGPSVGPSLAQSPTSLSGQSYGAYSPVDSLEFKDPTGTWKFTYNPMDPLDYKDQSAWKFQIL
In short: as §1

[10] = target: ETV1 (Homo sapiens, UniProt P50549 1-477); details: protein: recombinant; tags: N-terminal GST; dsDNA, one strand shown
ETV1, sequence (P50549 whole entry): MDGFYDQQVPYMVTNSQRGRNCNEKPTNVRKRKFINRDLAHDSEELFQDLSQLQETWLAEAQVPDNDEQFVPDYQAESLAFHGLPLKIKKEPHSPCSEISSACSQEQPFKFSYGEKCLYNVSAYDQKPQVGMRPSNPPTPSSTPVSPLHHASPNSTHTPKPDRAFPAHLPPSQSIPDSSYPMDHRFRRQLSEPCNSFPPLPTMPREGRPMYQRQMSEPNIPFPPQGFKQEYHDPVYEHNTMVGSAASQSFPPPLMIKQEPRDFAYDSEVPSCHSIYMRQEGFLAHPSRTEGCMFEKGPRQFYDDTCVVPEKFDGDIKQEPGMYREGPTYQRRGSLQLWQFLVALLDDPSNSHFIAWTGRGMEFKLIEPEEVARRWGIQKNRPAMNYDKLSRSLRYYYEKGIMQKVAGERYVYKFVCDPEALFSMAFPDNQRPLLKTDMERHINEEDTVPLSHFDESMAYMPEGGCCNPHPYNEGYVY
In short: as §1

[11] = target: T6, ERF (Homo sapiens, UniProt P50548 1-548); details: protein: recombinant; tags: N-terminal GST; dsDNA, one strand shown
T6 sequence: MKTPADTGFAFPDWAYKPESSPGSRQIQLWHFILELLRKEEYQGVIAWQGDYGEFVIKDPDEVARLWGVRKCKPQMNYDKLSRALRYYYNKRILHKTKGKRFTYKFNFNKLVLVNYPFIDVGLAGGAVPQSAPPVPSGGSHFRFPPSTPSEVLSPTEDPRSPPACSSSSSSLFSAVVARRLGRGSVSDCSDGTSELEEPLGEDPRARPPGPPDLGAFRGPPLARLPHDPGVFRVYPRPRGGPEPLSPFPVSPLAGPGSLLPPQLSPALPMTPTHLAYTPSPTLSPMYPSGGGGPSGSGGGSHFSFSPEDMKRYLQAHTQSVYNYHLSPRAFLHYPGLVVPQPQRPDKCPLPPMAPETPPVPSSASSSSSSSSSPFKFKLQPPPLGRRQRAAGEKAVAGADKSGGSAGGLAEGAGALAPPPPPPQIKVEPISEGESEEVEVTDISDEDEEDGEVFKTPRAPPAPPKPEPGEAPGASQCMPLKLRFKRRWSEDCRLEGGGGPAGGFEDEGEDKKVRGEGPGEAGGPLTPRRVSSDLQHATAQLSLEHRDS
In short: as §1

[12] = target: T7, ETV3L (Homo sapiens, UniProt Q6ZN32 1-361); details: protein: recombinant; tags: N-terminal GST; dsDNA, one strand shown
T7 sequence: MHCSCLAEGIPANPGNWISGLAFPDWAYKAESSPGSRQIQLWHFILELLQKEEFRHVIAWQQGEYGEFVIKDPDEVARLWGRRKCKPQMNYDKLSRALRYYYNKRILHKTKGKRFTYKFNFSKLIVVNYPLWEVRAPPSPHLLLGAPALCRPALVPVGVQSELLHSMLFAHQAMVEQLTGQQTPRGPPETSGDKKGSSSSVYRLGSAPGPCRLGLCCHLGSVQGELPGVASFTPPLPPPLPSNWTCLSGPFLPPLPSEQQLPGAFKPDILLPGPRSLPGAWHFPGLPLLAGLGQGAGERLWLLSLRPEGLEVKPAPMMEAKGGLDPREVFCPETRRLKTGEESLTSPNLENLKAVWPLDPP
In short: as §1

[13] = target: T8, ETS2 (Homo sapiens, UniProt P15036 1-469); details: protein: recombinant; tags: N-terminal GST; dsDNA, one strand shown
T8 sequence: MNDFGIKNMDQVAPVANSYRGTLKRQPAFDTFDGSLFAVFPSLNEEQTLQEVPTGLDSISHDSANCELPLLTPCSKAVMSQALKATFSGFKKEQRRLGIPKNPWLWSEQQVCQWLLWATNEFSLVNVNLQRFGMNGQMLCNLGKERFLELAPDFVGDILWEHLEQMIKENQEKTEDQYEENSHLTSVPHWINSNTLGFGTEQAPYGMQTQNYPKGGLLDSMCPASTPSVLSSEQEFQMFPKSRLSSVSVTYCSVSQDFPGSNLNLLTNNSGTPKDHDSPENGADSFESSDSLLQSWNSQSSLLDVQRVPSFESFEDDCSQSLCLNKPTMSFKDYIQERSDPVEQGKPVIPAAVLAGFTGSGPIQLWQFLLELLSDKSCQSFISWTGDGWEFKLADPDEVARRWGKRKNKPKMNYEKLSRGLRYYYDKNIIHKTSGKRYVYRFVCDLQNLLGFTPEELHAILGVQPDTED
In short: as §1

[14] = target: T9, SPDEF (Homo sapiens, UniProt O95238 1-335); details: protein: recombinant; tags: N-terminal GST; dsDNA, one strand shown
T9 sequence: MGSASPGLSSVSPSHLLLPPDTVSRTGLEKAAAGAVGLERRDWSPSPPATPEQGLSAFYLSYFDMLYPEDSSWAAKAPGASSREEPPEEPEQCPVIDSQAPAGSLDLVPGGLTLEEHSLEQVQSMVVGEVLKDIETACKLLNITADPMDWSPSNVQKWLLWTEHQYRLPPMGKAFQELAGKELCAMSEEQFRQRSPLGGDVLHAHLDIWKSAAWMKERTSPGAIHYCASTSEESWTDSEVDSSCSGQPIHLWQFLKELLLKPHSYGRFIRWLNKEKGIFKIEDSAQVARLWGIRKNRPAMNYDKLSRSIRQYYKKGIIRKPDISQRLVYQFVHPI
In short: as §1

[15] = target: T10, ETV7 (Homo sapiens, UniProt Q9Y603 1-341); details: protein: recombinant; tags: N-terminal GST; dsDNA, one strand shown
T10 sequence: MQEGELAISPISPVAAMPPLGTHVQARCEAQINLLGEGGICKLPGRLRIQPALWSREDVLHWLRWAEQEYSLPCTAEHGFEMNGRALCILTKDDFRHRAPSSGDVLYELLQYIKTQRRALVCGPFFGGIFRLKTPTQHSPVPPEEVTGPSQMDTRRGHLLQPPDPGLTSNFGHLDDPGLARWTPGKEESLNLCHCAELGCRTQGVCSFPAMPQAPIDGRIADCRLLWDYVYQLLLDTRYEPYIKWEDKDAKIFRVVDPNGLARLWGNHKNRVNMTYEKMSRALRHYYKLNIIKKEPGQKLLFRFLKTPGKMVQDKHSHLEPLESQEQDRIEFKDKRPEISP
In short: as §1

[16] = target: T11, ELF5 (Homo sapiens, UniProt Q9UKW6-2 1-255); details: protein: recombinant; tags: N-terminal GST; dsDNA, one strand shown
T11 sequence: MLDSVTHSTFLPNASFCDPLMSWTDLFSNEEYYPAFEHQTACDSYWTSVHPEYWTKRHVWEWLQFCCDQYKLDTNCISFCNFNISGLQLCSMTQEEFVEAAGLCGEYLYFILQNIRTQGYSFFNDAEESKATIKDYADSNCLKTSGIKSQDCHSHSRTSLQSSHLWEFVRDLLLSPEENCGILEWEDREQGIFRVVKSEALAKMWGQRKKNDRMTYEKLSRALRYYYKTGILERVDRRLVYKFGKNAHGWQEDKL
In short: as §1

[17] = target: T12, ETV3 (Homo sapiens, UniProt P41162-2 1-143); details: protein: recombinant; tags: N-terminal GST; dsDNA, one strand shown
T12 sequence: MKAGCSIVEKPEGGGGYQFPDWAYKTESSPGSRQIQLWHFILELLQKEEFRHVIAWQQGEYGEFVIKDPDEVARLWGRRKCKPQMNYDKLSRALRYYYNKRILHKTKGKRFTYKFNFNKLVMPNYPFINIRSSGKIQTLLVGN
In short: as §1

[18] = target: ETV6 (Homo sapiens, UniProt P41212 1-452); details: protein: recombinant; tags: N-terminal GST; dsDNA, one strand shown
ETV6, sequence (P41212 whole entry): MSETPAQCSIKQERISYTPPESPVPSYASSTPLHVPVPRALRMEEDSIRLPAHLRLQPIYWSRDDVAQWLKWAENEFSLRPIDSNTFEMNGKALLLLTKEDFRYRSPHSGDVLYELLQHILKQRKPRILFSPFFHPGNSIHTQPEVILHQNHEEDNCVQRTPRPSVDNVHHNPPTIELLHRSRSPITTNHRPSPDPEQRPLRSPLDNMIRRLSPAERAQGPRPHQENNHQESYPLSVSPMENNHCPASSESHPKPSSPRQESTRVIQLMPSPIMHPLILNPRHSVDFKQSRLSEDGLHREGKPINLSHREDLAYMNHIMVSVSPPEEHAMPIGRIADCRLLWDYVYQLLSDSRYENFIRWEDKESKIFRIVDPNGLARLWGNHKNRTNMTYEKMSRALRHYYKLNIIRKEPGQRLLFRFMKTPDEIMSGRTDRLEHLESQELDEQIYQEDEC
In short: as §1

With CGACAA the binding signal [1] was 1.3 fold enrichment (6-mer frequency, TF over GST control), the binding signal [2] was 1.24 fold enrichment (6-mer frequency, TF over GST control) and the binding signal [3] was 1.12 fold enrichment (6-mer frequency, TF over GST control). The binding signal [4] was 1.15 fold enrichment (6-mer frequency, TF over GST control), the binding signal [5] was 1.18 fold enrichment (6-mer frequency, TF over GST control) and the binding signal [6] was 1.13 fold enrichment (6-mer frequency, TF over GST control). For the same sequence, the binding signal [7] was 1.08 fold enrichment (6-mer frequency, TF over GST control), the binding signal [8] was 1.17 fold enrichment (6-mer frequency, TF over GST control) and the binding signal [9] was 1.03 fold enrichment (6-mer frequency, TF over GST control). The binding signal [10] was 1.18 fold enrichment (6-mer frequency, TF over GST control), the binding signal [11] was 1.18 fold enrichment (6-mer frequency, TF over GST control) and the binding signal [12] was 1.24 fold enrichment (6-mer frequency, TF over GST control). For the same sequence, the binding signal [13] was 1.16 fold enrichment (6-mer frequency, TF over GST control), the binding signal [14] was 1.27 fold enrichment (6-mer frequency, TF over GST control) and the binding signal [15] was 1.12 fold enrichment (6-mer frequency, TF over GST control). The binding signal [16] was 1.14 fold enrichment (6-mer frequency, TF over GST control), the binding signal [17] was 1.15 fold enrichment (6-mer frequency, TF over GST control) and the binding signal [18] was 1.31 fold enrichment (6-mer frequency, TF over GST control).
